Potency and affinity values are given separately. Results filed as inconclusive are left out. The source made the active and inactive calls.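 How the source made its calls, unless noted: active means a fitted half-maximal concentration no higher than twice the top valid tested dose, with signal falling as cells die; inconclusive means flat curve between -70% and -30%, or poor fit; inactive means the rest, including signal rising instead of falling.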
Key:
[1] = fungal growth arrest, C. neoformans – Alamar Blue, cherry-picks, dose response (AID 686998;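 active means falling signal with fitted half-maximal potency no higher than twice the top valid tested dose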)
[2] = C. neoformans lysis by adenylate kinase leakage – AK release luminescence, cherry-picks, dose response (AID 687000;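 active means fitted dose curve reaches 40% lysis signal rise at or below the highest valid concentration tested for that sample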;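 further: luminescent detection of adenylate kinase leaking from lysed yeast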)
[3] = viability loss in HepG2 hepatoma cells – cell-based, cherry-picks, set 2, cytotoxicity control, dose response (AID 687002;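 active means a dose-response fit showing signal loss, with half-maximal concentration no higher than twice the top tested dose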)
[4] = viability loss in HeLa cells – cell-based, ATP luminescence, cherry-pick samples, cytotoxicity control, dose response (AID 687004)

Measured: outcome

C[C@@H]1CN([C@@H](C)CO)S(=O)(=O)c2ccc(C#Cc3ccc(F)cc3)cc2O[C@H]1CN(C)C(=O)NC1CCCC1
inactive: [1] | [2] | [3] | [4]

COc1ccccc1NC(=O)N[C@H]1CC[C@@H](CCn2cc(-c3ccccc3OC)nn2)O[C@@H]1CO
inactive: [1] | [2] | [3] | [4]

Cc1noc(C)c1NC(=O)N(C)C[C@@H]1Oc2ccc(NS(=O)(=O)c3cn(C)cn3)cc2CC(=O)N([C@H](C)CO)C[C@H]1C
inactive: [1] | [2] | [3] | [4]

C[C@@H]1CN([C@@H](C)CO)S(=O)(=O)c2ccc(C#C[C@@H](C)O)cc2O[C@@H]1CN(C)C(=O)C1CCCCC1
inactive: [1] | [2] | [3] | [4]

O=C([C@@H]1[C@@H](CO)[C@@H]2Cn3c(cccc3=O)[C@@H]2N1CCC(F)(F)F)N1CCCCC1
inactive: [1] | [2] | [3] | [4]

CC(C)NC(=O)Nc1ccc2c(c1)C(=O)N([C@@H](C)CO)C[C@@H](C)[C@@H](CN(C)C(=O)c1ccncc1)OCCCC[C@@H](C)O2
inactive: [1] | [2] | [3] | [4]

O=C(c1cccc(F)c1)N1CCCCN2[C@@H](CO)[C@H](c3ccc(-c4ccncc4)cc3)[C@@H]2C1
inactive: [1] | [2] | [3] | [4]

COCC#Cc1cnc2c(c1)C(=O)N([C@H](C)CO)C[C@H](C)[C@H](CN(C)C(=O)C1CC1)O2
inactive: [1] | [2] | [3] | [4]

Cc1noc(C)c1S(=O)(=O)Nc1ccc2c(c1)CC(=O)N([C@@H](C)CO)C[C@@H](C)[C@@H](CN(C)S(=O)(=O)c1cccs1)O2
inactive: [1] | [2] | [3] | [4]

O=C(Nc1ccccc1)N1CCCCN2[C@H](C1)[C@H](c1ccc(C#CC3CC3)cc1)[C@@H]2CO
inactive: [1] | [2] | [3] | [4]

C[C@@H](O)C#Cc1ccc([C@@H]2[C@H](CO)N3CCCCN(CC4CC4)C[C@@H]23)cc1
inactive: [1] | [2] | [3] | [4]

C[C@@H]1CN([C@H](C)CO)C(=O)c2cc(NC(=O)CCC(F)(F)F)ccc2O[C@@H](C)CCCCO[C@@H]1CN(C)C(=O)c1ccncc1
inactive: [1] | [2] | [3] | [4]

COc1ccc(CN(C)C[C@@H]2Oc3c(NC(=O)Nc4cccc5ccccc45)cccc3C(=O)N([C@@H](C)CO)C[C@@H]2C)cc1
inactive: [1] | [2] | [3] | [4]

CCn1cc(C(=O)N(C)c2ccc(OC)cc2OC)c2cc(OC)c(OC)cc2c1=O
inactive: [1] | [2] | [3] | [4]

C[C@@H]1CN([C@@H](C)CO)C(=O)c2cc(NC(=O)Nc3ccc4c(c3)OCO4)ccc2O[C@H]1CN(C)Cc1ccc(Oc2ccccc2)cc1
inactive: [1] | [2] | [3] | [4]

O=C(c1cccc(Br)c1)N1CCN(c2ccccn2)CC1
inactive: [1] | [2] | [3] | [4]

Cc1cccc(N2CCN(C(=O)C3CCC(=O)N3C(C)C)CC2C)c1 (stereo not given)
inactive: [1] | [2] | [3] | [4]

Cc1noc(C)c1NC(=O)N(C)C[C@@H]1Oc2ccc(NC(=O)NC(C)C)cc2CC(=O)N([C@H](C)CO)C[C@H]1C
inactive: [1] | [2] | [3] | [4]

COC(=O)N(C)C[C@H]1OCc2cn(nn2)CCCC(=O)N([C@@H](C)CO)C[C@@H]1C
inactive: [1] | [2] | [3] | [4]

CCC(=O)N1[C@H](CO)[C@H](c2ccccc2)[C@H]1CN(CC)C(=O)c1cccc(F)c1
inactive: [1] | [2] | [3] | [4]

C[C@H](O)C#Cc1ccc([C@H]2[C@H](CO)N3CCCCN(CC4CCOCC4)C[C@@H]23)cc1
inactive: [1] | [2] | [3] | [4]

Cc1noc(C)c1NC(=O)Nc1ccc2c(c1)C(=O)N([C@H](C)CO)C[C@H](C)[C@H](CN(C)CC1CCCCC1)O2
inactive: [1] | [2] | [3] | [4]

CCC(C)(C(=O)NC1CCCCC1)N(C(=O)C1CCC(=O)N1)c1ccccc1 (stereo not given)
inactive: [1] | [2] | [3] | [4]

CCCNC(=O)[C@@H]1[C@@H](CO)[C@@H]2Cn3c(cccc3=O)[C@H]1N2C(=O)Nc1cc(F)ccc1F
inactive: [1] | [2] | [3] | [4]

NC(=O)CN(c1ccccc1)S(=O)(=O)c1ccc(F)cc1
inactive: [1] | [2] | [3] | [4]

C[C@H](CO)N1C[C@H](C)[C@@H](CN(C)C(=O)Nc2ccc(F)cc2)Oc2c(NS(=O)(=O)c3ccccc3)cccc2C1=O
inactive: [1] | [2] | [3] | [4]

CO[C@@H]1CN(C)C(=O)c2cc(NC(=O)Nc3cccc(F)c3)ccc2OC[C@H](C)N(C)C[C@@H]1C
inactive: [1] | [2] | [3] | [4]

CO[C@H](CN(C)Cc1cc(F)ccc1F)[C@@H](C)CN([C@@H](C)CO)S(=O)(=O)c1ccc(F)cc1
inactive: [1] | [2] | [3] | [4]

C[C@H]1CN([C@@H](C)CO)C(=O)Cc2cc(NC(=O)Nc3ccccc3)ccc2O[C@@H]1CN(C)C(=O)Nc1ccc2c(c1)OCO2
inactive: [1] | [2] | [3] | [4]

CC(C)CC#Cc1cnc2c(c1)C(=O)N([C@H](C)CO)C[C@@H](C)[C@@H](CN(C)C(=O)c1ccc3c(c1)OCO3)O2
inactive: [1] | [2] | [3] | [4]

Cc1cc(C)c(NC(=O)C2CCCN2C)c(C)c1 (stereo not given)
inactive: [1] | [2] | [3] | [4]

CN1CCc2c(sc(N)c2C(=O)c2ccc(Cl)cc2)C1
inactive: [1] | [2] | [3] | [4]

CNC[C@@H]1Oc2cc(Br)ccc2S(=O)(=O)N([C@H](C)CO)C[C@H]1C
inactive: [1] | [2] | [3] | [4]

CCNC(=O)Nc1ccc2c(c1)C(=O)N(C)[C@@H]1CC[C@H](CC(=O)N[C@@H](C)c3ccccc3)O[C@@H]1CO2
inactive: [1] | [2] | [3] | [4]

CC1=C(C(=O)OCc2ccccc2)C(c2ccccc2)NC(=O)N1 (stereo not given)
inactive: [1] | [2] | [3] | [4]

C/C=C/c1cnc2c(c1)C(=O)N([C@@H](C)CO)C[C@@H](C)[C@@H](CN(C)C(=O)C1CCCCC1)O2
inactive: [1] | [2] | [3] | [4]

CC(C)NC(=O)Nc1cccc2c1O[C@H](CN(C)C)[C@H](C)CN([C@H](C)CO)C2=O
inactive: [1] | [2] | [3] | [4]

C[C@H]1CN([C@@H](C)CO)C(=O)c2cc(NC(=O)Nc3cccc4ccccc34)ccc2O[C@@H]1CN(C)C(=O)Nc1ccc(C(F)(F)F)cc1
inactive: [1] | [2] | [3] | [4]

O=C(C[C@@H]1CC[C@H]2[C@@H](COC[C@H](O)CN2Cc2ccccc2F)O1)NC1CCC1
inactive: [1] | [2] | [3] | [4]

CCCNC(=O)Nc1ccc2c(c1)C(=O)N(C)C[C@@H](OC)[C@@H](C)CN(C(=O)CC)[C@H](C)CO2
inactive: [1] | [2] | [3] | [4]

C[C@@H]1CN([C@H](C)CO)C(=O)c2cc(N(C)C)ccc2O[C@@H]1CN(C)C(=O)Nc1ccc(C(F)(F)F)cc1
inactive: [1] | [2] | [3] | [4]

CC(NC(=O)COc1ccc([N+](=O)[O-])cc1)c1ccccc1 (stereo not given)
inactive: [1] | [2] | [3] | [4]

COc1ccc(CN(C)C[C@@H]2OCCCC[C@H](C)Oc3ccc(N(C)C)cc3C(=O)N([C@H](C)CO)C[C@@H]2C)cc1
inactive: [1] | [2] | [3] | [4]

C[C@H]1CN([C@@H](C)CO)C(=O)c2cc(NC(=O)Nc3ccc4c(c3)OCO4)ccc2O[C@@H]1CN(C)CC1CCCCC1
inactive: [1] | [2] | [3] | [4]

C[C@@H]1CN([C@@H](C)CO)C(=O)c2cc(NC(=O)Nc3ccc(F)cc3)ccc2O[C@@H](C)CCCCO[C@H]1CN(C)S(=O)(=O)c1ccccc1
inactive: [1] | [2] | [3] | [4]

CC(Sc1ncnc2c1cnn2-c1ccccc1)C(=O)Nc1ccc(N2CCOCC2)cc1 (stereo not given)
inactive: [1] | [2] | [3] | [4]

Cc1ccccc1-n1ncc2c(SCC(=O)NC3CCCC3)ncnc21
inactive: [1] | [2] | [3] | [4]

C[C@H]1CN([C@@H](C)CO)C(=O)c2cc(C#Cc3ccccn3)cnc2O[C@H]1CN(C)Cc1ccncc1
inactive: [1] | [2] | [3] | [4]

COc1ccccc1-c1ccc([C@H]2[C@@H](C#N)N(C(=O)C3CC3)[C@@H]2CO)cc1
inactive: [1] | [2] | [3] | [4]

O=C([C@H]1[C@H](CO)[C@H]2Cn3c(cccc3=O)[C@H]2N1CCC(F)(F)F)N1CCCCC1
inactive: [1] | [2] | [3] | [4]

Cc1cccc(C)c1NC(=O)C(C)N1CCCCC1 (stereo not given)
inactive: [1] | [2] | [3] | [4]

C[C@H](CO)N1C[C@H](C)[C@@H](CN(C)S(C)(=O)=O)Oc2cc(C#Cc3ccccc3)ccc2S1(=O)=O
inactive: [1] | [2] | [3] | [4]

COCC#Cc1cnc2c(c1)C(=O)N([C@H](C)CO)C[C@@H](C)[C@@H](CN(C)C(=O)Nc1ccc(OC)cc1)O2
inactive: [1] | [2] | [3] | [4]

CC(=O)N1[C@@H](CO)[C@H](c2ccc(-c3ccccc3)cc2)[C@@H]1CNC(=O)C1CC1
inactive: [1] | [2] | [3] | [4]

COc1ccc(C2CC(c3cccs3)=NN2C(=O)c2ccc(Br)o2)cc1 (stereo not given)
inactive: [1] | [2] | [3] | [4]

— PubChem BioAssay
